Inconclusive results are not listed. Calls of active or inactive are those of the source. Calls follow the shape of the dose curve; as a rule, active = well fitted inhibition curve with a large enough effect; inconclusive = small, poorly fitted or top-dose-only effect; inactive = flat fitted curve, though single readings scatter.
molecular target: Ubiquitin carboxyl-terminal hydrolase 1 (Homo sapiens) (UniProt O94782); test: Inhibitors of USP1/UAF1: Pilot qHTS (AID 504865); conditions: purified USP1/UAF1, Ub-rhodamine cleavage fluorescence; series mostly up to 114 µM; activity change, negative = inhibition: at the top concentration;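 also: rhodamine fluorescence freed from ubiquitin-rhodamine substrate followed over time; top concentration of the series differs between compounds; nearly all actives have a fitted effect of over 35% in size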
How it was run: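 USP1/UAF1 complex (1nM) preincubated with compound 15 min at room temperature, then Ub-Rho substrate (150nM final) added. Fluorescence read kinetically at 480/540 nm, 6 reads every 60 seconds. Buffer: 50mM HEPES pH 7.8, 0.5mM EDTA, 0.1 mg/ml BSA, 1mM TCEP, 0.01% Tween-20.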
% is scaled to controls: 0 for no effect and ±100 for the full control effect.

Chain of Ubiquitin carboxyl-terminal hydrolase 1 (Homo sapiens) (O94782 whole entry, looked up): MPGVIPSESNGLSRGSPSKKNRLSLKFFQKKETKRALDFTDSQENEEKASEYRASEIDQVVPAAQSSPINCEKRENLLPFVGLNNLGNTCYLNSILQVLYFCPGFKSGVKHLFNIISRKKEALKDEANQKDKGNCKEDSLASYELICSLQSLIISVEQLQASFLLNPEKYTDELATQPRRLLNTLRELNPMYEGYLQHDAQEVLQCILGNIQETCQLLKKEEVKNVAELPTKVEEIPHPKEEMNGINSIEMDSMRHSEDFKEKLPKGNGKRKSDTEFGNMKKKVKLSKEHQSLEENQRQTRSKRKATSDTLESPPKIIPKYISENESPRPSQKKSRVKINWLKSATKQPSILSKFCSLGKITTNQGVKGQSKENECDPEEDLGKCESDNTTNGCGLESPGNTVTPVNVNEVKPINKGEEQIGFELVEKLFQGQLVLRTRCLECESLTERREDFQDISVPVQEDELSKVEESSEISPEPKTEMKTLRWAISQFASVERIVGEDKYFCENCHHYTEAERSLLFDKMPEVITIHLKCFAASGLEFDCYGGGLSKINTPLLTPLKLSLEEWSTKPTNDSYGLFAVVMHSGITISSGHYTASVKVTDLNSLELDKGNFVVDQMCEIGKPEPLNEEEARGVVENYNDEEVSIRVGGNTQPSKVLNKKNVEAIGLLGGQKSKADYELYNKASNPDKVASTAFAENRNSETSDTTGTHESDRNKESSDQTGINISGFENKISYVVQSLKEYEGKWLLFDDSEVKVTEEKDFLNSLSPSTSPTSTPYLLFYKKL

Structure (SMILES)	Potency	activity change, negative = inhibition
COc1ccc(S(=O)(=O)Nc2nnc(CC(C)C)s2)cc1	inactive	–
CCC(=O)c1ccc(O)cc1	–	-2.83% (inactive)
N[C@@H](CSCCCO)C(=O)O	–	1.88% (inactive)
CCCOC(=O)c1ccccc1	–	-0.277% (inactive)
CC(O)COc1ccccc1 (configuration not stated)	–	-2.31% (inactive)
CCOc1ccc2ccccc2c1C(=O)N[C@@H]1C(=O)N2[C@@H]1SC(C)(C)[C@@H]2C(=O)O	–	5.43% [at 54.9 µM] (inactive)
NC(CSCC(=O)O)C(=O)O (configuration not stated)	–	4.15% (inactive)
CCC(=O)Nc1ccc(O)cc1	–	-9.34% (inactive)
O=c1cc[nH]c(=O)[nH]1	–	-10.3% (inactive)
CCOC(CN1CCN(CC(C)C(=O)c2ccccc2)CC1)c1ccccc1 (configuration not stated)	–	-11.2% (inactive)
Cc1cc(O)cc2c1O[C@](C)(CCC[C@H](C)CCC[C@H](C)CCCC(C)C)CC2	–	-4.23% (inactive)
O=c1cc[nH]c(=S)[nH]1	–	-3.05% (inactive)
CCCCN(CCCC)CCCOC(=O)c1ccc(N)cc1	–	2.49% [at 54.9 µM] (inactive)
Nc1ccc(S(=O)(=O)Nc2ccccc2)cc1	–	-3.09% (inactive)
CC[C@@]1(c2ccccc2)NC(=O)N(C)C1=O	–	-8.16% (inactive)
O=C(O)CC(O)C(=O)O (configuration not stated)	–	-3.71% (inactive)
NC(=O)N/N=C/c1ccc([N+](=O)[O-])o1	inactive	–
CN1CCCCC1CCN1c2ccccc2Sc2ccc(S(C)=O)cc21 (configuration not stated)	–	-9.43% (inactive)
CC(O)CN(CCN(CC(C)O)CC(C)O)CC(C)O (configuration not stated)	–	-2.43% (inactive)

Structure (SMILES)	Potency	activity change, negative = inhibition
COc1ccc2c(c1)C(=O)N(CCc1ccc(S(=O)(=O)NC(=O)NC3CCCCC3)cc1)C(=O)C2(C)C	–	-10.1% [at 54.9 µM] (inactive)
NS(=O)(=O)c1cc2c(cc1Cl)NC(CSCc1ccccc1)=NS2(=O)=O	–	-2.99% [at 54.9 µM] (inactive)
Cc1cc2c(cc1S(N)(=O)=O)S(=O)(=O)CCC2	–	11.9% [at 54.9 µM] (inactive)
Oc1ccc(C(O)CNCCCCCCNCC(O)c2ccc(O)c(O)c2)cc1O (configuration not stated)	–	-0.266% (inactive)
CCn1cc(C(=O)O)c(=O)c2cnc(N3CCNCC3)nc21	–	15% [at 54.9 µM] (inactive)
O=C1O[C@H]([C@@H](O)CO)C(O)=C1O	–	-6.31% (inactive)
COc1ccc2[nH]c(S(=O)Cc3ncc(C)c(OC)c3C)nc2n1 (configuration not stated)	–	-8.33% (inactive)
Nc1nc2c(ncn2CCC(CO)CO)c(=O)[nH]1	–	-3.72% (inactive)
CCN(CC)CCSC(=O)C(c1ccccc1)c1ccccc1	inactive	–
Cc1ccc2nc(N)[nH]c(=O)c2c1Sc1ccncc1	–	-9.56% (inactive)
NCCNCCNCCNCCN	–	-4.24% (inactive)
c1ccc2c(CC3=NCCN3)cccc2c1	inactive	–
CC(C)(C)C(=O)NCCCC(=O)O	–	-6.41% (inactive)
O=C1NS(=O)(=O)c2ccccc21	inactive	–
CC1(C)CO[C@@H](CC(=O)O)CN1	–	-3.93% (inactive)
COc1cc2[nH]c(=O)[nH]c(=O)c2cc1OC	–	-8.28% [at 54.9 µM] (inactive)
O=C(O)COc1nn(Cc2ccccc2)c2ccccc12	–	-9.17% (inactive)
CC1(C)OC(=O)NC1=O	inactive	–

— PubChem BioAssay (NCATS)
